The list is not random: actives were taken first. Their share in the collection is about 20%.
Cycloheximide cs: affects cycloheximide protein synthesis inhibition readout, counter-screen; cell reporter, cycloheximide protein synthesis inhibition counterscreen; 300,000 tested, 12% active; max response, %; in the data active = max response mostly above about 13%, no sharp cut-off; inactive = mostly below about 14%; also: read at 38.3 µM for the half of the compounds with a filed dose; 0% is about no effect
Pf growth 96h: inhibits malaria parasite growth, 96 h; 320,000 tested, 6.9% active; P. falciparum luciferase reporter growth, 96 h; AID 504834; Potency, µM (doses to about 28.7 µM), without a hit: at the top dose activity change, negative = inhibition, usual class: inhibitors; also: potency is read from the fitted curve at half-maximal effect; % is scaled to controls: 0 for no effect and ±100 for the full control effect
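Two parasite generations (96 h, 37 C, 5% CO2) of compound exposure in infected erythrocytes (0.05% parasitemia, 2% hematocrit). Luciferase-reporter P. falciparum; decreased luminescence indicates inhibited growth, aimed at apicoplast-acting delayed death.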
HCMV antiviral: inhibitors of human cytomegalovirus. HFF cells, HCMV-luciferase reporter, 72 h; hits give low values. activity change, negative = inhibition, % at 57.5 µM. 410,000 tested, 4.5% active. AID 1259415; in the data active = activity change below about -60%; inconclusive = no clear call, values can overlap the other calls; inactive = above about -39%; also: % is scaled to controls: 0 for no effect and ±100 for the full control effect
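Two-dose cell screen: HFF monolayers treated with compounds and infected with luciferase-expressing HCMV at 1 PFU/cell, 72 h at 37C, then lysed for luciferase measurement.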
Shiga inhibitor: Shiga toxin inhibition; 290,000 tested, 9.2% active; AID 2315; Vero cells, Shiga toxin protein synthesis inhibition reporter; inhibition, % at 38.7 µM; in the data active = inhibition mostly above about 28%, no sharp cut-off; inactive = mostly below about 43%; also: 0% is about no effect
Pf growth 48h: P. falciparum growth inhibition at 48 hours (one generation); Potency, µM (highest dose often 28.7 µM), for inactives: top-dose activity change, negative = inhibition, actives largely listed as inhibitors; 310,000 tested, 5.9% active; AID 504832; P. falciparum luciferase growth in erythrocytes, 48 h; also: potency is read from the fitted curve at half-maximal effect; % is scaled to controls: 0 for no effect and ±100 for the full control effect
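Here the parasites carry a stable luciferase gene and grow inside erythrocytes in Albumax-based RPMI medium with compound for one erythrocytic cycle. Activity is scored as loss of luminescent signal.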
An asterisk follows results filed as active; ? = inconclusive; nt = not tested or not shown; [ ] = dose if it differs, or a comment. Unless noted, calls follow the shape of the dose curve; as a rule, active = well fitted inhibition curve with a large enough effect; inconclusive = small, poorly fitted or top-dose-only effect, or another doubt; inactive = no such curve, though single readings can be large or run the other way.

SMILES | Cycloheximide cs | Pf growth 96h | HCMV antiviral | Shiga inhibitor | Pf growth 48h
COc1ccc(Nc2nc(-c3ccccc3)nc3ccccc23)cc1 | -1.2 | ? | ? | -2.4 | ?
CN(C)c1ccc(O)c2c1CC1CC3C(N(C)C)C(=O)C(C(N)=O)=C(O)[C@@]3(O)C(=O)C1=C2O (stereo partly drawn) | nt | nt | -22.3 | nt | nt
Cc1ccc(OC(=O)c2oc3ccc(F)cc3c2C)c(C)c1 | 34.6* | 95.8% | 50.0 | 45.7 | -3.8%
COc1cccc(CN2CCN(Cc3ccc(OC)c(OC)c3)CC2CCO)c1 (stereo not drawn) | 0.8 | 9.28µM* | 64.3 | -7.0 | -5.3%
O=C(O)c1ccc(N/N=C/c2cn(Cc3ccc(F)cc3)c3ccccc23)cc1 | 29.5* | 79.3% | -21.0 | 70.2* | 24.1%
CCC/C(=N\NC(=O)c1ccccc1C)c1ccccc1 | 9.1 | 18.9% | -18.5 | 1.0 | -3.9%
CCOc1ccc(NC(=O)c2ccc(CNc3c(NC4CCCCC4)c(=O)c3=O)cc2)cc1 | -5.2 | 0.0% | 18.1 | -6.1 | nt
NS(=O)(=O)c1ccc(-c2ccc(/C=N/NC(=O)c3ccc([N+](=O)[O-])cc3)o2)cc1 | -3.3 | 54.2% | 0.0 | -6.6 | 53.4%
CCOC(=O)c1c(C)[nH]c(-c2csc(N)n2)c1C | 12.0 | ? | -81.2* | 30.3 | 2.94µM*
CCN(c1ccccc1)S(=O)(=O)c1c(C)noc1C | nt | 7.8% | -2.8 | nt | ?
Cc1ccc(F)c(C2C3C=CCC(c4ccccc4)C3C(=O)N2Cc2ccccc2)c1 (stereo not drawn) | 9.1 | nt | nt | -2.7 | nt
COc1ccc(/C=N/n2cnn(Cc3ccccc3Cl)c2=S)cc1 | 35.6* | -2.8% | -11.6 | 44.1 | 412.5%
O=C(COc1ccc(S(=O)(=O)N2CCCCC2)cc1Cl)N1CCOCC1 | 2.5 | 0.0% | 3.3 | -15.4 | -8.2%
Cc1csc(NC(=O)C2=NN(c3ccccc3)C(=O)CC2)n1 | -0.8 | ? | ? | 8.7 | -17.4%
COC(=O)C1=C(c2ccc(F)cc2OCc2ccccc2)C[C@@H]2CC[C@H]1N2C(=O)NC1CCN(Cc2ccccc2)CC1 | nt | ? | -6.6 | nt | 13.1µM*
COc1ccc(OC)c(C(=O)N/N=C/c2ccccn2)c1 | 30.5* | 8.8% | 19.2 | 75.5* | 78.7%
COc1cccc(NC(=O)C2CCN(S(C)(=O)=O)CC2)c1 | 3.3 | nt | 39.8 | 6.4 | -22.2%
COc1ccccc1OCCN1CSC(=S)N(C)C1 | -2.7 | -10.8% | -73.9* | 1.8 | -0.9%
O=S(=O)(NCc1csc(-c2cccs2)n1)c1ccccc1 | 6.7* | 18.1% | 64.0 | 41.0 | 2.3%
CCCOc1ccc(C(=O)N(Cc2cccs2)c2ccc(C)cc2)cc1 | nt | nt | 4.8 | nt | nt
Cc1sc2ncnc(N3CCC(C(=O)Nc4ccc(S(N)(=O)=O)cc4)CC3)c2c1C | nt | ? | -78.6* | nt | ?
CCCCCCSc1ccc(-c2nc3cnccn3c2NC2CCCCC2)cc1 | nt | nt | 28.6 | nt | nt
CS(=O)(=O)Nc1ccc(F)cc1 | nt | nt | 24.7 | nt | nt
COc1ccc(N/C(=C(/C(Cl)=C(Cl)Cl)[N+](=O)[O-])n2nnc3ccccc32)cc1OC | 3.7 | 14.7µM* | nt | 1.8 | nt
CC(C)NC(=O)COC(=O)c1ccc(Oc2ccccc2)cc1 | 3.5 | -4.9% | 1.3 | -5.7 | nt
SMILES | Cycloheximide cs | Pf growth 96h | HCMV antiviral | Shiga inhibitor | Pf growth 48h
COc1cccc(CN(C)C(=O)c2cccc(S(=O)(=O)N3CCN(c4ccccc4)CC3)c2)c1 | nt | nt | -28.5 | nt | nt
COc1cccc(/C(C)=N/Nc2ccc(S(=O)(=O)N3CCCCC3)cn2)c1 | nt | ? | -23.8 | nt | ?
CCOC(=O)C1=C(C)NC(C)=C(C(=O)OCC)C1c1ccccc1C=CC(=O)OC(C)(C)C | nt | 8.49µM* | nt | nt | 13.5µM*
Cc1cc(NC(=O)CCN2C(=O)C3C4CCC(C4)C3C2=O)c(C)cc1Br (stereo not drawn) | -2.2 | ? | -107.2* | 13.4 | -2.8%
O=C1NC(=S)NC(=O)C1=Cc1c(Cl)cccc1Cl | nt | nt | -61.4* | nt | nt
CCOC(=O)CNC(=O)N1CCCN(S(=O)(=O)c2ccc3c(ccn3CC)c2)CC1 | nt | nt | 4.8 | nt | nt
COc1ccc(NC(=O)c2nnn(CC(=O)Nc3c(C)cc(C)cc3C)c2N)cc1OC | nt | nt | -34.3 | nt | nt
O=C(O)C/C(=C\c1ccc(N2CCOCC2)c([N+](=O)[O-])c1)c1nc2ccccc2s1 | 20.4* | ? | ? | 28.4 | ?
COc1cccc(C(C(=O)NC2CCCC2)N(C(=O)c2ccco2)c2ccc(C(C)=O)cc2)c1OC (stereo not drawn) | 3.7 | -6.0% | -4.2 | 5.6 | ?
Cc1c(C(=O)OCC(C)C)[nH]c2c1C(=O)CC(c1cccs1)C2 (stereo not drawn) | 8.7 | -3.0% | -23.2 | 15.0 | ?
Cc1nn(-c2nccs2)c2c1C(=O)CC(C)(C)C2Br (stereo not drawn) | nt | nt | -70.1* | nt | nt
Cc1cc(OCC(O)CN2C(C)CCCC2C)ccc1C(C)C (stereo not drawn) | -5.4 | ? | 7.1 | 8.2 | 9.28µM*
COc1ccc2cc(S(=O)(=O)N3CCCCC3)ccc2c1S(=O)(=O)N1CCCCC1 | 2.8 | ? | -71.8* | -2.1 | ?
CC(=O)c1ccccc1NC(=O)COC(=O)CSCC(=O)Nc1cc(C)on1 | nt | 34.2% | 2.4 | nt | 4.3%
COc1ccc(Cn2ccc3nc(C)c(C(=O)NCc4ccc(F)cc4)cc3c2=O)cc1 | nt | nt | -77.4* | nt | nt
CCn1cc(SCC(=O)NCC2CCCO2)c2ccccc21 (stereo not drawn) | 6.6* | 21.4% | -7.0 | 2.9 | -1.0%
CN1CCC[C@H]1CCNc1ccc2c(=O)c3ccccc3n(C)c2c1 | nt | nt | 25.0 | nt | nt
CCN(Cc1ccccc1)C(=O)Cn1cc2c(n1)CCCC2 | -0.9 | 9.2% | 9.5 | 4.4 | 8.2%
O=C(Nc1cccc(Cl)c1)N(Cc1nc2ccccc2c(=O)[nH]1)Cc1cccs1 | 7.7 | ? | ? | -3.9 | 7.38µM*
Cc1ccc(OC(=O)CN2C(=O)c3ccccc3C2=O)cc1C | -4.8 | ? | -61.0* | 3.9 | -2.6%
COC(=O)c1ccc(Cn2c(C)c(C(=O)NCc3cccc(C(F)(F)F)c3)sc2=O)o1 | nt | nt | 120.9 | nt | nt
CCOc1ccc(Nc2nc(-c3cccnc3)cs2)cc1 | 40.2* | -3.6% | 50.0 | 57.4* | 48.0%
CC(C)c1ccc(CN(C)C(=O)c2ccc(S(=O)(=O)NCc3ccco3)cc2)cc1 | nt | ? | ? | nt | 9.4%
COc1ccc2c(c1)C(n1cccc1)C(=O)N2C (stereo not drawn) | nt | nt | 24.1 | nt | nt
CCn1cc(C(=O)N[C@H](C(=O)NCCCN2CCOCC2)C(C)C)c(=O)c2cc3c(cc21)OCO3 | 1.0 | 17.8% | -1.5 | -6.5 | ?
CCCn1c(N)c(C(=O)CSc2nnc(Cc3cccs3)n2C2CC2)c(=O)n(C)c1=O | nt | 4.15µM* | ? | nt | 4.65µM*
CCCOc1cccc(-c2cc(C(=O)N/N=C/c3cccnc3)c3ccccc3n2)c1 | 29.9* | ? | -83.2* | 76.2* | ?
COc1ccc(/C=N/NC(=S)Nc2cccc(C(=O)O)c2)cc1OC | 16.2* | ? | -34.2 | 26.1 | 60.8%

Assay outcomes (PubChem)
